Screening results deposited in PubChem BioAssay by several laboratories.
In the library only some 4% were active in any assay of this set; here they are far more common.
GDH-TPI counter: counter-screen for M. tuberculosis FBA inhibitors: GDH-TPI coupled enzymes. GDH-TPI coupled enzyme counterscreen, NADH absorbance. inhibition, % at 4.8 µM. 360,000 compounds, 1.2% hits; in the data active means inhibition above about 30%;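 further: 0% = DMSO wells and 100% = wells lacking the enzyme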
Rv3671c inh: inhibitors of M. tuberculosis serine protease Rv3671c; inhibition, % at 5.96 µM; 320,000 compounds, 0.048% hits; in the data active means inhibition above about 38%;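 further: extracellular domain of Rv3671c used as enzyme; 0% = enzyme with DMSO and 100% = no enzyme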
Target sequence (P9WHR9 whole entry, looked up, the tested form may be a part): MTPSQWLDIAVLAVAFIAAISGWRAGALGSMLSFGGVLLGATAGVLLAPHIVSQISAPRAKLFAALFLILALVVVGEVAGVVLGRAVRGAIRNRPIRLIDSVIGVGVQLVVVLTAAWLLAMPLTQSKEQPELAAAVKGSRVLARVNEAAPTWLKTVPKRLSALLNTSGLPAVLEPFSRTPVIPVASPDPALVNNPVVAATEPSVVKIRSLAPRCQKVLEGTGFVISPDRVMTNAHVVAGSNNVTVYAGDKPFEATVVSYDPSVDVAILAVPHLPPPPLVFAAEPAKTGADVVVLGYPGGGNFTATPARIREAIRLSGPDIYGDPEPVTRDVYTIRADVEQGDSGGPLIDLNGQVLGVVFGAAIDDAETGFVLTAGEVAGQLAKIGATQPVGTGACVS
RecA splice inh: Mtb RecA intein splicing inhibition | P9WHJ3 | cell-free RecA intein splicing, fluorescence | inhibition, % (no concentration beside the values) | AID 2221 | 290,000 compounds, 0.75% hits; in the data active means inhibition above about 30%;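 further: 0% = vehicle wells and 100% = reference inhibitor control wells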
FBA Mtb inh: Mtb fructose-bisphosphate aldolase inhibition | purified M. tuberculosis FBA, fluorescence read-out | inhibition, % at 1 µM | 360,000 compounds, 2.3% hits; in the data active means inhibition above about 27%;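 further: 0% = vehicle and 100% = reference inhibitor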
Mtb UGM inh: inhibitors of M. tuberculosis UDP-galactopyranose mutase; 320,000 compounds, 0.06% hits; purified UGM, fluorescence polarization probe displacement; AID 504406; inhibition, % at 10 µM; P9WIQ1; in the data active means inhibition above about 10%, passing the limit was not always enough
Mtb bLac sens: beta-lactam sensitization of Mtb H37Rv; M. tuberculosis H37Rv growth with meropenem, percent inhibition; inhibition, % at 25 µM; 330,000 compounds, 0.27% hits; AID 434955; call rule not given here;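 further: growth measured after seven days incubation then overnight dye step; 0% = bacteria only wells and 100% = bacteria with antibiotic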
Starred values were filed as active, the others as inactive; · = no result given; + = active, no number.

SMILES | GDH-TPI counter | Rv3671c inh | RecA splice inh | FBA Mtb inh | Mtb UGM inh | Mtb bLac sens
COc1ccc(NC(=O)CSc2nc3sc4c(c3c(=O)n2-c2ccc(OC)cc2)CCN(C)C4)cc1 | 35* | -17 | 7 | 2 | 2 | 10
COc1ccc(C(=O)/C(=C\c2ccco2)N2C=CC=CC2=C(C#N)C#N)cc1 | 51* | -16 | 14 | -2 | 0 | 7
CCn1cc(/C=C(\NC(=O)c2ccc(OC)c(OC)c2)C(=O)NCCCN2CCOCC2)c2ccccc21 | 41* | · | 2 | 3 | · | ·
CCCC(=O)NC1=C(N2CC2)C(=O)C(NC(=O)CCC)=C(N2CC2)C1=O | 33* | · | · | -2 | · | ·
Cc1ccc(NC(=O)/C=C/C(=O)O)c(NC(=O)c2ccccc2)c1 | -5 | -8 | 2 | 1 | 0 | -28
Cc1c(C(=O)N/N=C/c2ccc(O)cc2)sc(=S)n1C | 43* | -15 | -1 | -3 | -3 | 3
Cc1cc(C)cc(-n2c(N)c(C(=O)Nc3c(C)n(C)n(-c4ccccc4)c3=O)c3nc4ccccc4nc32)c1 | 5 | -6 | 3 | 0 | 2 | 76
Cc1ccc(-c2nc3c(Cl)cc(C(F)(F)F)cn3c2Cc2ccccc2)cc1 | · | · | · | 0 | · | ·
N#C/C(=C\c1ccc[nH]1)C(=O)N1CCCCC1 | 31* | 3 | 0 | 0 | 0 | -4
Cc1cc(O)cc(O)c1C=NCc1ccco1 | 33* | 6 | -4 | 2 | 0 | -4
O=c1[nH]ncc(N/N=C\c2ccc(O)cc2O)c1Cl | 38* | 6 | -2 | 2 | 1 | -4
O=C(CNC(=O)c1cccs1)N=Nc1c(O)[nH]c2ccc([N+](=O)[O-])cc12 | 34* | 4 | 16 | -2 | 2 | -3
Cc1ccc(C(=O)O/N=C\c2ccc(N3CCCCC3)c([N+](=O)[O-])c2)cc1 | 40* | 8 | 0 | -1 | 0 | 96
Nc1ccc(-c2nc3ccc(N)cc3o2)cc1 | 46* | 10 | · | + | -1 | -1
C=CCn1c(N)c(C(=O)OC(C)(C)C)c2nc3ccccc3nc21 | 22 | · | -133 | + | · | ·
CCCCn1c(N)c(N(CC(C)C)C(=O)CSCc2cccc(C)c2)c(=O)[nH]c1=O | 10 | -5 | 0 | 2 | 3 | -11
Cc1ccc(C(=O)/C=C2/NC(=O)CS2)cc1 | 31* | -4 | -4 | -2 | 0 | 80
N#Cc1nc(-c2ccc(F)cc2)oc1NCCCn1ccnc1 | · | 1 | 3 | · | 0 | -4
Cc1nn(-c2ccccc2)nc1C(N)=O | -7 | 9 | -1 | 13 | 0 | -6
COC(=O)c1c(N)n(-c2ccc(NC(C)=O)cc2)c2nc3ccccc3nc12 | 19 | -7 | -71 | 109* | -1 | -8
O=[N+]([O-])c1ccn(-c2nc(-c3cccs3)cc(C(F)(F)F)n2)n1 | 29 | 12 | 1 | 2 | 1 | -6
COC(=O)C1=CN(c2ccc(OC)cc2)C=C(C(=O)OC)C1c1cc(OC)c(OC)cc1OC | 5 | -2 | -16 | 4 | 1 | -7
O=C(NCCOc1ccccc1)c1ccc2c(c1)S(=O)(=O)c1cc(Cl)ccc1C2=O | -3 | 12 | · | 1 | 2 | 2
COc1ccc(C(C)=O)cc1Cn1c(C)c(C(=O)NCCC#N)sc1=O | 7 | · | · | 2 | · | ·
Cc1ccc2c(c1)Cc1nc3ccccc3nc1-2 | 8 | -2 | 4 | 57* | -3 | 4
SMILES | GDH-TPI counter | Rv3671c inh | RecA splice inh | FBA Mtb inh | Mtb UGM inh | Mtb bLac sens
Cc1noc(C)c1NC(=O)N(C)C[C@H]1Oc2c(NC(=O)Nc3ccc4c(c3)OCO4)cccc2C(=O)N([C@H](C)CO)C[C@@H]1C | 7 | 5 | · | -1 | 1 | 13
CC(C)Oc1cccc(C(=O)NC(=S)Nc2ccc(N3CCN(C)CC3)cc2)c1 | 5 | 0 | -1 | 85* | 1 | 38
CC(C)(C)OC(=O)NCCCC[C@@H](C(=O)NCCCCCCCCCCC(=O)N1CCN(C(=O)OC(C)(C)C)CC1)n1cc(CCO)nn1 | 4 | 0 | -1 | 0 | -1 | -10
Cc1ccccc1-c1cnc(C(O)c2ccc(C(C)(C)C)cc2)[nH]1 (stereo unspecified) | 5 | · | · | 0 | · | ·
COc1ccc(-n2c(SCC(=O)Nc3nccs3)nc3sc4c(c3c2=O)CCN(C)C4)cc1 | 32* | -14 | 16 | 3 | -1 | 66
COc1ccc(CN2CCOCC2)cc1 | 14 | 1 | 4 | -3 | 0 | -4
